Experimental data published in the supplement of paper PMC10338343.
± gives the standard deviation.

Test system: MILI (PIWIL2) piRISC loaded with piRNA #1 (26 nt)
Test: pre-steady-state target cleavage rate (min^-1); guide: piRNA #1 5'p-UGAGGUAGUAGGUUGUAUAGUAUCCA; MIWI and MILI are mouse PIWI proteins and EfPiwi is from a freshwater sponge; tags in brackets are library labels; higher = faster piRNA-guided slicing of the target
Conditions: auxiliary factor: 500 nM mouse GTSF1
Method: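 Cleave-'n-Seq: a library of target RNAs (target site embedded in constant flanks, ACAGCATTCCGCGTTAGTGATATCCG... 5' flank; DNA-blocked outside the site) at 0.1 nM was incubated with 1 nM active mouse MILI or MIWI piRISC (synthetic 5'-monophosphorylated piRNA guide) with or without 500 nM mouse GTSF1 at 33 °C for 1 min to 16 h. Uncleaved targets were sequenced and normalised to non-target controls, and the pooled three trials were fitted to a burst-and-steady-state model to give the pre-steady-state cleavage rate (min^-1; k3 is constrained to at most 1e-4). Sequence is the target site only; target names encode pairing extent (gX:gY) and contiguous / 1-mismatch / 2-mismatch / bulge geometry. Fits with R² ≤ 0 are excluded.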

Row | Sequence | pre-steady-state target cleavage rate
1 | GGAGAGGAUAGUAUUCAACCUACUACCUCA | 0.0731 ± 0.011
2 | GGAGACCAUACUAUUCAACCUACUUCCUCA | 0.1 ± 0.022
3 | GGAGACCUAUGUAUACAACCUAAUACCUCA | 0.0196 ± 0.0049
4 | GGAGACCUAUGAUAACAACCUACUACCUUCA | 0.00428 ± 0.0025
5 | GGAGACCAAACUAUACAACCUACUACCUGA | 0.133 ± 0.045
6 | GGAGACCUAUGAUUACAACCUACUACCUAA | 0.00444 ± 0.003
7 | GGAGACCUAUGAUAUGUUCCUACUACCUCA [g2:g12:cont:t1A] | < 0.0001
8 | GGAGACGAUACUAUACAACGUACAACCUCA | 0.0345 ± 0.0071
9 | GGAGACGAUACUAUACAACCUACCACCUCA | 0.122 ± 0.018
10 | GGAGAGGAUACUAUACAACACUACUACCUCA | 0.00372 ± 0.0023
11 | GGAGACCAAACUAUACUACCUACUACCUCA | 0.119 ± 0.022
12 | GGAGACCAUACUAAACAACCUACUUCCUCA | 0.068 ± 0.011
13 | GGAGACGAUACUAUACAACCUACUCCUCA | 0.0114 ± 0.0032
14 | GGAGACCUAUGUAUACAACCUAGCUACCUCA | 0.00713 ± 0.0027
15 | GGAGACCUAUGAAUACAACCUACCUACCUCA | 0.0088 ± 0.0035
16 | GGAGACCUAUGUAAACAACCUACUACCUCA | 0.0131 ± 0.0032
17 | GGAGACCUAACUAUACAACGUACUACCUGA | 0.00576 ± 0.0041
18 | GGAGUGGAUACAAUACAACCUACUACCUGA | 0.0731 ± 0.011
19 | GGAGACCAUACUAUAGUACCUACUACCUCA | 0.149 ± 0.018
20 | GGAGAGGAUACUAUACAAGCUACUACCUGA | 0.111 ± 0.015

Row | Sequence | pre-steady-state target cleavage rate
21 | GGAGAGGAUACUUUACAACCUACAACCUCA | 0.11 ± 0.016
22 | GGAGACCAUAUCUAUACAACCUACUACCUCA | 0.138 ± 0.015
23 | GGAGACCUAUGAUAUCAAACUACUACCUCA | 0.00495 ± 0.0026
24 | GGAGACGAUACUAUACUACCAACUACCUCA | 0.00729 ± 0.0029
25 | GGAGACCUAUGUAUACAACCUACUACCGUCA | 0.0528 ± 0.0094
26 | GGAGACGAUACUAUUCAUCCUACUACCUCA | 0.264 ± 0.021
27 | GGAGAGGAUAGUAUACAUCCUACUACCUCA | 0.0609 ± 0.011
28 | GGAGACGAUACUAUACAACGUACUACCUGA | 0.0157 ± 0.0045
29 | GGAGACGAUACUAUACAACCUACUACCUUCA | 0.194 ± 0.018
30 | GGAGACCUAACUAUGCAACCUACUACCUCA | 0.12 ± 0.013
31 | GGAGACGAUACUAUACAACCUAGUACCACA | 0.00571 ± 0.0053
32 | GGAGACCUAUGUAUACAACCUAUCUACCUCA | 0.0415 ± 0.01
33 | GGAGACGAUACUUUACAACGUACUACCUCA | 0.0294 ± 0.0045
34 | GGAGACGAUACUAUACAACCUCUACCUCA | 0.0213 ± 0.0044
35 | GGAGAGGAUUCUAUACUACCUACUACCUCA | 0.161 ± 0.0097
36 | GGAGACCUAUGAAAACAAGCUACUACCUCA | 0.00917 ± 0.0021
37 | GGAGACCUAUCUAUACAACCUACUACUCA | 0.0936 ± 0.013
38 | GGAGACGAUACUAUAUAACCUACUACCUCA | 0.205 ± 0.011
39 | GGAGACCUAUGUAUACUACCUACUACCACA | 0.0548 ± 0.008
40 | GGAGACCUAUGUAUACAUCCUACUACGUCA | 0.0275 ± 0.0061
